In PubChem BioAssay AID651756 (Johns Hopkins Ion Channel Center, 2012):
Measured potencies and affinities stand elsewhere. The source made the active and inactive calls.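 Rule for the calls: active = dose curve could be fitted and remaining uptake under 40% of control at 33.3 µM; inactive = the rest.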

Target: High affinity choline transporter 1 (Homo sapiens) (UniProt Q9GZV3)
Test: choline transporter CHT inhibition potency – cell-based, 3H-choline uptake, radioactive, HEK293 CHT LV-AA, orthogonal assay for CHT inhibitor project, dose response (AID 651756)
Details: HEK293 CHT cells, scintillation; series mostly up to 33.3 µM; remaining uptake, % of control: at the top concentration

High affinity choline transporter 1 (Homo sapiens), sequence (Q9GZV3 whole entry, looked up): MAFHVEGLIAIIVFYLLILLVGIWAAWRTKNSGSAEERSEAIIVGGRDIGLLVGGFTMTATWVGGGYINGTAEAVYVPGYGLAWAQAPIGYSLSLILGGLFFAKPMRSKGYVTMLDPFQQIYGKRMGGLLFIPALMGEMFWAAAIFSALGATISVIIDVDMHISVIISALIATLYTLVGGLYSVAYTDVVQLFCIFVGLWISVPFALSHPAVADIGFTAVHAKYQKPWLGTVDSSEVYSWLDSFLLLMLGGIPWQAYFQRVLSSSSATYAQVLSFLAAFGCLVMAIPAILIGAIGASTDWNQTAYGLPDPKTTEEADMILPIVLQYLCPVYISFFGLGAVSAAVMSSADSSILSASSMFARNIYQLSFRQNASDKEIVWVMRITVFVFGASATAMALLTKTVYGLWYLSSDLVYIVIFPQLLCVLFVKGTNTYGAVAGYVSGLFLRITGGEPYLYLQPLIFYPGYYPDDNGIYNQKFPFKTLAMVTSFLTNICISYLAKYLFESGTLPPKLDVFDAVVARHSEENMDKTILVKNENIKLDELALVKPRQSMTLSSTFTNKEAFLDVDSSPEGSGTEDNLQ

Remaining uptake, % of control, inactive:
Cc1ccc(C(=O)Nc2ccc(S(=O)(=O)Nc3ccccn3)cc2)cc1 70.1
O=C1CC2(CCCCC2)C(=O)N1c1ccc(S(=O)(=O)Nc2ccccn2)cc1 68
O=C(Nc1ccc(S(=O)(=O)Nc2ccccn2)cc1)c1ccccc1-c1ccccc1 62.4
COc1cc(C)ccc1C(=O)Nc1ccc(S(=O)(=O)Nc2ccccn2)cc1 64.3
Cc1cccc(C(=O)Nc2ccc(S(=O)(=O)Nc3ccccn3)cc2)c1C 82.9
O=C(Nc1ccc(S(=O)(=O)Nc2ccccn2)cc1)c1ccc(Cl)cc1 71.4
O=C1c2ccc(Cl)cc2C(=O)N1c1ccc(S(=O)(=O)Nc2ccccn2)cc1 86.3
Cc1c(C(=O)Nc2ccc(S(=O)(=O)Nc3ccccn3)cc2)cccc1[N+](=O)[O-] 58.4
Cc1cc(F)ccc1C(=O)Nc1ccc(S(=O)(=O)Nc2ccccn2)cc1 38.5
O=C1CC(c2ccccc2)C(=O)N1c1ccc(S(=O)(=O)Nc2ccccn2)cc1 (stereo not drawn) 63.3
O=C(Nc1ccc(S(=O)(=O)Nc2ccccn2)cc1)c1cccc(-c2ccccc2)c1 63.1
CC1(c2ccccc2)CC(=O)N(c2ccc(S(=O)(=O)Nc3ccccn3)cc2)C1=O (stereo not drawn) 70.7
O=C(Nc1ccc(S(=O)(=O)Nc2ccccn2)cc1)c1cccc(Cl)c1 64.5
Cc1ccccc1C(=O)Nc1ccc(S(=O)(=O)Nc2ccccn2)cc1 62.2
Cc1cccc(C(=O)Nc2ccc(S(=O)(=O)Nc3ccccn3)cc2)c1 86.3
O=C1c2ccccc2C(=O)N1c1ccc(S(=O)(=O)Nc2ccccn2)cc1 67.7
O=C1c2cccc(Cl)c2C(=O)N1c1ccc(S(=O)(=O)Nc2ccccn2)cc1 84.3
O=C(Nc1ccc(S(=O)(=O)Nc2ccccn2)cc1)c1cccc(C(F)(F)F)c1 70.6
O=C(Nc1ccc(S(=O)(=O)Nc2ccccn2)cc1)c1ccc2c(c1)CCCC2 57.4
Cc1ccc(C(=O)Nc2ccc(S(=O)(=O)Nc3ccccn3)cc2)c2ccccc12 44.9
O=C(Nc1ccc(S(=O)(=O)Nc2ccccn2)cc1)c1ccc(Cc2ccccc2)cc1 60.3
Cc1cc(C)c(C(=O)Nc2ccc(S(=O)(=O)N(C)c3ccccn3)cc2)c(C)c1 50.7
O=C(Nc1ccc(S(=O)(=O)Nc2ccccn2)cc1)c1ccc(C(F)(F)F)cc1 67.6
O=C(Nc1ccc(S(=O)(=O)Nc2ccccn2)cc1)c1cccc2ccccc12 50.6
O=C1c2cccc(F)c2C(=O)N1c1ccc(S(=O)(=O)Nc2ccccn2)cc1 71.1
O=C1C(c2ccccc2)C(c2ccccc2)C(=O)N1c1ccc(S(=O)(=O)Nc2ccccn2)cc1 (stereo not drawn) 68.7
Cc1ccc(C(=O)Nc2ccc(S(=O)(=O)Nc3ccccn3)cc2)c(C)c1 45.2
Cc1cc(C)c(C(=O)Nc2ccc(S(=O)(=O)Nc3ccccc3)cc2)c(C)c1 60.8
